# The supplement of paper PMC3724861
# Shown is part of a subset that was picked to be rich in hits. How many sequences the whole screen found active is unknown. Values without a mark were called inactive.
# Test system: T1, Caupolican (Caup) homeodomain DNA-binding domain
# T1 sequence: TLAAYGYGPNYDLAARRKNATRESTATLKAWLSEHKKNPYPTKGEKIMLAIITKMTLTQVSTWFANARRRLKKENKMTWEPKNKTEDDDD
# Assay: PBM E-score (8-mer, recovered from the published 9-mer minima) (E-score (dimensionless, -0.5 to 0.5)); Drosophila protein; higher = stronger relative binding preference, active = 0.31 or more
# Description: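 Protein binding microarray (PBM): in vitro transcribed/translated Caupolican (Caup) homeodomain DNA-binding domain (residues 214-303) applied at 100 nM to a universal 8-mer PBM array (Agilent AMADID 015681). The 8-mer enrichment score (E-score, range -0.5 to 0.5) was computed, and each 9-mer score is the minimum E-score of its two constituent 8-mers. The E-score is the same for a 9-mer and its reverse complement; 0.31 is the stated binding threshold.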
row,Sequence,PBM E-score
1,AAGTCTGT,0.139
2,TAGTTTAA,0.218
3,CGATGTCA,0.311 (active)
4,TAACATGA,0.424 (active)
5,CTGTTTTA,0.107
6,GCTCCATA,-0.111
7,CCAAACGG,-0.223
8,ATCATGTA,≥ 0.435 (active)
9,AAAACAAT,0.177
10,ACGTATTG,0.151
11,ACACAGCT,0.109
12,GACGCACA,-0.0232
13,AAATCCAG,0.0354
14,ACGCATCC,-0.0982
15,CAGGTCGG,-0.0619
16,AACAAGAC,0.335 (active)
17,GGCAGCTA,-0.136
18,CCTGTAAC,0.176
19,TCCGAGGA,-0.0519
20,CCGTTCTC,-0.0675
21,CTCTCCTC,-0.078
22,CCCTGAGG,-0.185
23,CTCATGCA,0.042
24,GATAGATC,0.0307
25,AATCTTAG,-0.0734

row,Sequence,PBM E-score
1,CCTTAAGG,-0.154
2,ACTTTTCG,0.0288
3,GCACACCC,-0.143
4,GACAAGAA,0.297
5,CGAACCCC,-0.249
6,CACATTAC,0.141
7,GCATTAGC,-0.144
8,TACATATA,0.379 (active)
9,CGCTCAGC,-0.138
10,CTATGTAC,0.381 (active)
11,AACATGAT,≥ 0.424 (active)
12,ACAACACA,≥ 0.395 (active)
13,CTGTACTA,0.156
14,GTGTTAGA,0.224
15,CACACGAC,0.0592
16,ACAAGCAG,0.229
17,TGTGTTAA,0.32 (active)
18,AGTAACAT,0.316 (active)
19,ATGTTTTA,0.369 (active)
20,GATGTCCA,0.195
21,GACATGGC,0.314 (active)
22,AGCTAGTA,0.108
23,AAGTACAT,0.402 (active)
24,GCGTGTCA,0.284
25,GTATGATA,0.242

row,Sequence,PBM E-score
1,AGCGAGCT,-0.108
2,GATGCCAA,-0.0306
3,ATAAGGAA,0.0175
4,CGACGGAC,0.00364
5,GATGTAAC,0.306
6,AATGTTAC,0.277
7,AGTGGACC,-0.151
8,GTTGTTTA,0.343 (active)
9,ATCAACAT,0.371 (active)
10,CGTAATGA,0.094
11,GAATCCCC,-0.127
12,GAAAGCAC,0.0573
13,ATATTACC,0.186
14,GGCATGAA,0.0161
15,CAACAAAG,0.159
16,CACATGGC,-0.0837
17,CCCGAATC,-0.201
18,CATGGATA,0.157
19,CAAGTGGG,-0.0243
20,ACTAAACC,0.00838
21,AAAACTCC,-0.138
22,GCGTACGC,-0.112
23,GCCGGGTA,-0.161
24,ATATGCAA,0.123
25,ATATGACC,0.021

row,Sequence,PBM E-score
1,TCTTACAA,0.246
2,ATACATTG,0.261
3,GCAAGTAC,0.176
4,GCTAAGAC,-0.0692
5,ATCGGTAC,0.0373
6,ACGCAATC,-0.0194
7,AACAAACC,0.161
8,GCGCCCTA,-0.273
9,AAGTTTGC,0.0221
10,GAACATAC,0.331 (active)
11,AGGTGTTG,0.125
12,GCAAGTCC,-0.0418
13,CATAGCCG,-0.0066
14,AAGTTACA,0.261
15,AATTACAG,0.244
16,GATGTACC,0.366 (active)
17,ATACATAA,0.348 (active)
18,GTGTAAGA,0.224
19,AGGTACTC,0.085
20,ACGTGTCA,≥ 0.374 (active)
21,ATTGTATA,0.259
22,ACACGTAA,0.309
23,AAAGCTCG,-0.0924
24,GTTTGTTA,0.225
25,AACCAACT,0.143

row,Sequence,PBM E-score
1,ATTACATA,≥ 0.385 (active)
2,CCGAGCAG,-0.0223
3,GCATGGTA,0.166
4,GCTGTGGA,-0.0809
5,CTGTACAA,0.335 (active)
6,ACGTAAAT,0.102
7,CCCTAGGG,-0.253
8,AAGCATTG,0.102
9,AATGTCCC,0.0508
10,AAGTTACC,0.148
11,GACATGCA,0.394 (active)
12,AAGTAGTC,0.159
13,GTAAGGAA,0.0866
14,ATCGCAAG,-0.0386
15,AAACATTG,0.183
16,GTGTTTTA,0.213
17,ATGACAGA,0.22
18,AAGATCGA,0.0302
19,AAGCCTAC,-0.0275
20,GAGCTAAC,-0.0389
21,TGGGGGAA,-0.237
22,AAATTGGG,-0.0398
23,GTATCACA,0.198
24,GACAAGCA,0.321 (active)
25,TACAGAAA,0.17

row,Sequence,PBM E-score
1,CGATCATA,0.0822
2,CTCTTGTA,0.299
3,ATTACAAA,0.259
4,AAACACGT,0.312 (active)
5,GAGAACAC,0.236
6,TATGAACA,0.286
7,CCATGTCA,0.398 (active)
8,GGCCAGTA,-0.128
9,ATGTACGC,0.29
10,CTAGGAGC,-0.193
11,AAGAACAC,0.312 (active)
12,CTGTCAGA,0.0887
13,AGCCATTC,-0.0817
14,ACATGCGT,0.346 (active)
15,GTGATTCA,0.0823
16,GTGTATGA,0.249
17,CAGATGCG,-0.00655
18,ACCTCAAA,-0.032
19,GTGTAATA,0.315 (active)
20,GTGTAGTA,0.357 (active)
21,CTACAGGA,0.245
